About 83,000 compounds went through this panel and 20% of them were active in at least one assay; those are over-represented in the sample as a whole.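 Single-concentration screen, 48 h exposure, 96-well plates. Endpoint: percent growth. Below 10 = active.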 Activity calls are given as the source filed them.
The compounds below were run on ACHN renal (assay: NCI-60 one-dose screen, 48 h (100 = growth as untreated, 0 = no growth, -100 = all killed)). Settings: 10 µM unless noted.
Protocol: Growth inhibition of the ACHN human tumor cell line is measured as a screen for anti-cancer activity. Cells are grown in 96 well plates and exposed to the test compound for 48 hours. Compounds are tested at a single concentration, which is 10^-5 M for most compounds. The reported endpoint is percent growth (GI% or GIPRCNT), where numbers from 0 - 100% represent growth inhibition, and numbers from -100% - 0 represent cell death. For example, a value of 40 represents 60% growth inhibition. A value of 0 means no net growth occurred over the course of the experiment. A value of -40 indicates 40% of cells at the beginning of the experiment died by the end of the experiment. A value of -100 means all cells are dead at the end of the experiment.
NCI-60 Human Tumor Cell Lines Screen was performed using the standard one-dose NCI protocol, which is described in more detail at https://dtp.cancer.gov/discovery_development/nci-60/default.htm.
Compounds with GIPRCNT values below 10 were considered active. Activity score was based on GIPRCNT using the following formula: […]
Score is 0 for GIPRCNT values of 100 or above, 50 for GIPRCNT values of 0, and 100 for GIPRCNT values of -100.

SMILES	growth
Cc1c(C(=O)C(SC(=S)N2CCOCC2)SC(=S)N2CCOCC2)nnn1-c1ccc([N+](=O)[O-])cc1	98% (inactive)
Nc1ncc(-c2ccc3ncnc(N4CCc5cc(F)c(Cl)cc54)c3c2)cc1C=O	7.1% (active)
CN(C)CCOc1nc2c3cc([N+](=O)[O-])ccc3nn2c2ccccc12	-51.3% (active)
COC(=O)c1sc(-c2ccc(C)cc2)cc1O	112% (inactive)
CC1(C)CC[C@]2(CO)CC[C@]3(C)C(=CC[C@@H]4[C@@]5(C)CCNCC(C)(C)[C@@H]5CC[C@]43C)[C@@H]2C1	88% (inactive)
COC1=C(OC)C(=O)C(CCCCCCCCCCO)=C(C)C1=O	60.5% (inactive)
O=C1c2c(c3c4cccnc4[nH]c3c3ccc4ccccc4c23)C(=O)N1O	45% (inactive)
CCOC(=O)C1=C(c2ccccc2)N=C2SC=C(c3cccc([N+](=O)[O-])c3)N2C1c1ccc(O)cc1 (stereo not given)	106% (inactive)
CCN1CCN(C(=O)[C@]23CC[C@@H](C)[C@H](C)[C@@H]2C2=CC[C@@H]4[C@@]5(C)C/C(=C/c6ccncc6)C(=O)C(C)(C)[C@@H]5CC[C@@]4(C)[C@]2(C)CC3)CC1	15.2% (inactive)
CCCCCCCCNc1ncnc2c1ncn2Cc1nnc2c3ccccc3c(Cl)nn12	28.5% (inactive)
Cc1[nH]c(C(=O)Nc2ccc(C(N)=O)cc2OC(C)C)c(Cl)c1Cl	97.2% (inactive)
Cc1ccc(C23CCC(=O)N2CCc2cncn23)cc1 (stereo not given)	105% (inactive)
O=C(c1ccccc1)[C@@H](c1ccccc1)[C@]1(O)C(=O)Nc2ccccc21	90.1% (inactive)
COC(=O)c1c(C)nc(C)c2c1C(=O)C(Br)=C(NCCCCO)C2=O	84.7% (inactive)
O=c1oc2ccccc2cc1-c1nn(-c2ccccc2)cc1/C=N/Nc1nc(-c2ccccc2)c(N=Nc2ccccc2)s1	92.9% (inactive)
CCOC(=O)CSc1nc2sc3c(c2c(=O)n1-c1ccccc1)CCCCC3	102% (inactive)
COc1ccccc1/C=C/C1=C(C)CCC(c2ccccc2OC)C1C (stereo not given)	13% (inactive)
COc1ccc(-c2nc(SCCC(C)C)nc(N/N=C(/C)c3ccc(N)cc3)c2C#N)cc1	92.9% (inactive)
Nc1ccc(Cl)c2c(=O)c3ccccc3[nH]c12	80.8% (inactive)
CN1CCN(CCCNC(=O)c2c3c(n4ccccc24)C(=O)c2ncccc2C3=O)CC1	7.62% (active)

SMILES	growth
CC/C(=C(/c1ccc(Cl)cc1)c1ccc(OCCCN(C)C)cc1)c1ccc(OC)cc1	83.6% (inactive)
COc1cccc2cc(N(C)c3ncnc4ccccc34)ccc12	6.07% (active)
Nc1nc(N)c2c(n1)NC(c1cccc(Nc3ccnc4cc(C(F)(F)F)ccc34)c1)CC(c1ccc(Cl)cc1)=N2 (stereo not given)	72.7% (inactive)
O=C(COc1ccc(/C=C2\Oc3ccccc3C2=O)cc1)Nc1nccs1	107% (inactive)
CCOC(=O)c1ccc2c(c1)[n+](=O)c(C(C)=O)c(C(F)(F)F)n2[O-]	5.29% (active)
COc1cc(C(=O)/C=C/c2c(-c3cccs3)nc3sc(C)cn23)cc(OC)c1OC	12.7% (inactive)
Cn1nc(-c2ccc(Cl)cc2)nc2c(=O)n(C)c(=O)nc1-2	-88.7% (active)
CN(C)CCOc1ccc(/C(=C(/CCCCCCCCCC[P+](c2ccccc2)(c2ccccc2)c2ccccc2)c2ccccc2)c2ccccc2)cc1	-95.8% (active)
CSc1nc(N)c2c(n1)NC(c1ccccc1)C1CCc3ccccc3C1=N2 (stereo not given)	72.3% (inactive)
O=C1NCCS(=O)(=O)/C1=C\C=C\c1cccc(C(F)(F)F)c1	12.7% (inactive)
COC1CC(O)C2=C(CC3C(/C(C)=C\CC=C(C)C)CCC3(C)O2)C1=O (stereo not given)	111% (inactive)
CN1CCN(CC(=O)N(C)c2ccc(N=C(c3ccccc3)c3c(O)[nH]c4ccc([N+](=O)[O-])cc34)cc2)CC1	54% (inactive)
COc1cc(C2=Nc3c(N)nc(N)nc3NC(c3cccc(Nc4ccnc5cc(C(F)(F)F)ccc45)c3)C2)cc(OC)c1OC (stereo not given)	96.8% (inactive)
CCCn1cnc2c(c1=N)C(c1ccc(Cl)cc1)c1sc3c(F)cccc3c1O2 (stereo not given)	84.1% (inactive)
C=CC(=O)Nc1ccc2ncnc(Nc3cccc(NS(=O)(=O)CCC)c3Cl)c2c1	29.3% (inactive)
C=C(c1ccc(C(=O)O)c(F)c1)c1cc2c(cc1C)C(C)(C)C=CC2(C)C	83.4% (inactive)
CCN(CC)CCCNC(=O)c1c2c(n3ccccc13)C(=O)c1ncccc1C2=O	-34.5% (active)
COc1ccc(S(=O)(=O)Oc2ccc(-c3sc4cc(OS(=O)(=O)c5ccc(OC)cc5)ccc4c3C(=O)c3ccc(OCCN4CCCCC4)cc3)cc2)cc1	101% (inactive)
O=[N+]([O-])c1ccc(Oc2cccc3c(Oc4ccc([N+](=O)[O-])cc4[N+](=O)[O-])cccc23)c([N+](=O)[O-])c1	93.4% (inactive)
COc1cc(/C=C2\CN(S(=O)(=O)c3ccc(C)cc3)C/C(=C\c3cc(CN4CCCC4)c(O)c(OC)c3)C2=O)cc(CN2CCCC2)c1O	1.63% (active)

From PubChem BioAssay (NCI)
